# Screens (PubChem)
# Rows were chosen to be rich in hits. Some 3.8% of all compounds tested hit in one or more screens of this group.
# Jurkat NFkB inh – inhibitors of induced NF-kB luciferase reporter, primary screen, TCR NF-kB activation inhibitor project, cell-based, luminescence, uHTS | Jurkat, PMA/ionomycin-induced NF-kB luciferase reporter | actives 0.53% (n = 330,000) | inhibition, % at 4 µM; in the data active means inhibition above about 50%
# Mdm2-MdmX inh – inhibitors of human Mdm2-MdmX association, primary screen, cell-based, luminescence, split luciferase, SaOS-2, uHTS; actives 3% (n = 330,000); SaOS-2 split-luciferase Mdm2/MdmX complementation; inhibition, % at 8 µM;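 active means inhibition of at least 50% at 8 µM in the primary screen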
# Target sequence (O15151 whole entry, looked up): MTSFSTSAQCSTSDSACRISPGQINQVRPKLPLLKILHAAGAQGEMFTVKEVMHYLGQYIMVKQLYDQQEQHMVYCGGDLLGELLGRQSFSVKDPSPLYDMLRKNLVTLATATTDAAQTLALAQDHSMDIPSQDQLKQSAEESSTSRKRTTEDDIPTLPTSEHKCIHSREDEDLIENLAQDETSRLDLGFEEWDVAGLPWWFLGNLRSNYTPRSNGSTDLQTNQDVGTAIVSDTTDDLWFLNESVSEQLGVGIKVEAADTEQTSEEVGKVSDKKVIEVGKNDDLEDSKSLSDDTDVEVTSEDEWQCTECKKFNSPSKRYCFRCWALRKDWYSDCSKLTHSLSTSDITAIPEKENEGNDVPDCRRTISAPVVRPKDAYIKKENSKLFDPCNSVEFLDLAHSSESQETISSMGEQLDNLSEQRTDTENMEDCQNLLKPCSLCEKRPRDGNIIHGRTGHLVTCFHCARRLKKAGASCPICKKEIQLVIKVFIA
# Target sequence (Q00987 whole entry, looked up): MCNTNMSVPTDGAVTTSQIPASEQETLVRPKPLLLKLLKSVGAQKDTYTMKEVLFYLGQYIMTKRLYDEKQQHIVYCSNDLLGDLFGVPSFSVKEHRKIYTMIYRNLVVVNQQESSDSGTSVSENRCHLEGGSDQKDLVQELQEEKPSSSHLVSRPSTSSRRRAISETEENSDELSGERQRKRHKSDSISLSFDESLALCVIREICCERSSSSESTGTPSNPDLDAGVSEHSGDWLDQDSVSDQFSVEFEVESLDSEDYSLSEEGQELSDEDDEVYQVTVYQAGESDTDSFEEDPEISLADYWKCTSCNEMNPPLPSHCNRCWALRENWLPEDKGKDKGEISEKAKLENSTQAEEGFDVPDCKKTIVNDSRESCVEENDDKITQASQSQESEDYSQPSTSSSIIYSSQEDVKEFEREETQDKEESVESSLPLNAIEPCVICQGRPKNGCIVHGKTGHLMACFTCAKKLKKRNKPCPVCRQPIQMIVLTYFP
# Gli-Sufu block – Gli-Sufu pathway antagonists, primary screen, luciferase luminescence, Sufu-KO-LIGHT cells, uHTS. Sufu-KO-LIGHT fibroblasts, Gli luciferase reporter luminescence. inhibition, % at 5 µM. actives 0.74% (n = 340,000);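 active means inhibition above about 55%, limit read from the data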;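 further: 0% = DMSO-treated cells and 100% = wells with medium but no cells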
# Shn3 3UTR inh – reduction of Shn3 3'UTR firefly luciferase signal, primary screen, Schnurri-3 inhibitor project, cell-based, Clone20 osteoblasts, set 2. actives 0.52% (n = 360,000). AID 588674, 2011. inhibition, % at 12.5 µM. Clone20 osteoblast Shn3 3'UTR firefly luciferase, 24 h;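 active means mean inhibition of at least 75% with every replicate also reaching 75%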;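 further: 0% = median of neutral control wells and 100% = pilot-screen positive control compound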
# 697 NFkB inh – inhibitors of PMA/ionomycin-induced NF-kB reporter, 697 cells, primary screen, B-cell NF-kB inhibitor project, cell-based, luminescence, uHTS; 697 B-cell NF-kB luciferase reporter, 16 h; inhibition, % at 4 µM; actives 0.33% (n = 330,000); AID 435022, 2010; in the data active means inhibition above about 35%
# Gli antag conf – Gli-SUFU pathway antagonists, confirmation, single concentration, luciferase luminescence, Sufu-KO-LIGHT cells. shares compounds with Gli-Sufu block. Gli luciferase reporter. inhibition, % at 5 µM. actives 40% (n = 2,500). AID 602428, 2012;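 active means mean inhibition at 5 µM reaching about 45%, limit read from the data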;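 further: plate controls were DMSO-treated cells for no effect and wells lacking cells for full effect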
# Gli cytotox – cytotoxicity in Sufu-KO-LIGHT cells, confirmation, cytotoxicity control for Gli-SUFU antagonist project, cell-based, ATP luminescence, single concentration. shares compounds with Gli-Sufu block. actives 32% (n = 2,500). cytotoxicity, % at 5 µM;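 active means mean cytotoxicity at 5 µM above about 25%, limit read from the data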;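 further: cells exposed to compound overnight for roughly 16 to 18 hours; plate controls were DMSO wells with cells for no effect and medium without cells for full effect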
# Wnt3a counter – Wnt3a reporter signal inhibition, confirmation, counter-screen for Gli-SUFU antagonist project, Wnt-LIGHT cells, luminescence, single concentration; shares compounds with Gli-Sufu block; Wnt3a-driven luciferase reporter; inhibition, % at 6.25 µM; actives 20% (n = 2,500);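 active means mean inhibition above about 25%, limit read from the data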
# Starred values were filed as active, the others as inactive; / = no result given.
SMILES,Jurkat NFkB inh,Mdm2-MdmX inh,Gli-Sufu block,Shn3 3UTR inh,697 NFkB inh,Gli antag conf,Gli cytotox,Wnt3a counter
Cc1cc(C)n(Cc2cccc(C(=O)N/N=C/c3ccncc3)c2)n1,3,-12,-10,4,-25,/,/,/
O=C(Nc1ccc(Cl)cc1)Nc1nnc(SCc2ccccc2)s1,-26,-13,-19,-13,-25,/,/,/
CC1(C(=O)NCc2ccccc2Br)CCN1C(=O)C1(c2ccc(Cl)cc2)CC1 (stereo not given),/,/,/,-3,/,/,/,/
CNc1ccccc(-c2ccc3ccccc3n2)c1=O,-7,-8,54,-59,-62,-76,19,-32
O=C(Nc1c(C(=O)C2CC2)oc2ccccc12)c1ccc(Cl)cc1,-12,21,86*,-12,-8,15,12,-18
Cc1ccc(S(=O)(=O)CCc2nnc(N)s2)cc1C,-5,29,-1,-2,7,/,/,/
O=C(Cn1ccc(C(F)(F)F)n1)N/N=C/c1ccc2c(c1)OCO2,-32,8,58*,-20,-16,9,21,-68
COc1ccc(N2CCN(C3CCCN(C(=O)c4ccoc4)C3)CC2)cc1 (stereo not given),5,29,55*,-11,12,4,-6,6
O=C(c1ccc(F)c(F)c1)N1CCC2(CC1)NCCc1[nH]cnc12,1,-33,5,-17,-21,/,/,/
O=C(OC(c1ccccc1)c1nccc2ccccc12)c1cccc([N+](=O)[O-])c1 (stereo not given),-28,3,-28,-29,-38,/,/,/
Cc1ccc2[nH]c3c(N4CCN(Cc5ccccc5)CC4)ncnc3c2c1,15,39,53,90*,22,53*,37*,-5
CN1CCN(/C=N/c2sc3c(c2C#N)CCCCC3)CC1,-99,-101,80*,-61,-118,-31,7,-196
Cc1ccc2c3c(cccc13)-c1ccccc1C2=O,-35,-57,/,-32,-52,/,/,/
O=C(NCCc1ccccc1)c1cccc(NC(=O)C2CCCC2)c1,/,/,-56,-31,/,/,/,/
Cc1cc(C(=O)CN2C(=O)NC(C)(c3ccccc3)C2=O)c(C)n1CC1CCCO1 (stereo not given),3,12,-4,-5,1,/,/,/
O=C(COc1ccccc1Cl)Nc1ccc(S(=O)(=O)N2CCOCC2)cc1,13,2,17,13,2,/,/,/
Cc1[nH]c2ccccc2c1N=Nc1ccccc1C(=O)O,-10,14,0,5,1,/,/,/
Cc1cc(NC(=O)CSc2nc3c([nH]c4ccccc43)c(=O)n2-c2ccccc2F)no1,6,33,58*,18,-18,56*,23,19
COc1ccc(C(=O)Nc2cc(C)nn2-c2cccc(F)c2)cc1OC,3,11,1,-2,21,/,/,/
O=Cc1cn(-c2ccccc2)nc1-c1cccnc1,1,-13,54,19,4,21,12,5
CC(O)[C@H]1CNC(=O)C(=O)N1CC1(c2ccccc2)CC1 (stereo not given in full),-5,2,-4,-10,-1,/,/,/
COc1cccc(/C=C/c2ccncc2)c1OC,-10,-26,56*,42,-32,46*,21,-1
Oc1c(C(Nc2nccs2)c2ccc(C(F)(F)F)cc2)ccc2cccnc12 (stereo not given),/,/,29,78,/,/,/,/
O=C(Cc1cccs1)Nc1cccc(-c2nc3ccccc3o2)c1,-8,-50,99*,4,-21,20,14,-6
Cc1ccc(-n2nc3c(c2NC(=O)c2ccc4c(c2)OCO4)CS(=O)C3)c(C)c1 (stereo not given),10,21,-3,-7,10,/,/,/
SMILES,Jurkat NFkB inh,Mdm2-MdmX inh,Gli-Sufu block,Shn3 3UTR inh,697 NFkB inh,Gli antag conf,Gli cytotox,Wnt3a counter
CCOC(=O)Cn1c(Br)nc2c1c(=O)[nH]c(=O)n2C,-9,4,99*,-6,5,12,7,-15
CCc1cccc(NC(=O)CCS(=O)(=O)c2ccc(Br)cc2)c1,9,12,-3,1,-1,/,/,/
Cn1nc(C(C)(C)C)cc1C(=O)NCc1ccc2c(c1)OCO2,40,34,68*,90*,5,68*,30*,43*
COCCN(Cc1cc2cc3c(cc2nc1Cl)OCO3)C(=O)c1ccc(C)cc1,9,21,48,42,-4,/,/,/
CCOc1ccc(C(=O)OCC(=O)N2CCCC2)cc1OCC,-4,17,20,-11,19,/,/,/
C=CCOc1ccc(CN(C)c2ccc(S(=O)(=O)N3CCN(C)CC3)cc2[N+](=O)[O-])cc1,1,-5,14,46,11,/,/,/
c1ccc2c(c1)[nH]c1c(N3CCC4(CC3)OCCO4)ncnc12,7,15,-41,18,-28,/,/,/
Cc1ccc(NC(=S)NNC(=S)Nc2cccc(C(F)(F)F)c2)cc1,-1,-8,-2,/,-14,/,/,/
CCOc1ccc(NC(=O)CCSc2nnc(C)s2)cc1,3,-17,53,6,8,17,-2,3
COc1ccc(OC)c(NC(=O)COC(=O)c2ccc(-n3cnnn3)cc2)c1,-9,4,69*,0,6,10,-4,-14
Cc1ccc(NC(=O)c2ccccc2F)nc1,-110,-42,99*,-31,-82,-55,14,7
CN(C)CCCN=Cc1c(O)n(Cc2ccc3c(c2)OCO3)c(=O)c2ccccc12,-12,25,/,/,-6,/,/,/
COc1cccc(CN(Cc2ccco2)S(=O)(=O)c2ccc(S(=O)(=O)NCc3ccccc3)cc2)c1OC,3,44,6,65,14,/,/,/
CCN1C(=O)C2CCCCN2c2ccc(C(=O)NCCOC)cc21 (stereo not given),3,3,3,-4,14,/,/,/
COc1ccc(CN(C2CCCC2)S(=O)(=O)c2ccc(-n3cnnn3)cc2)cc1,8,28,58*,22,-10,14,11,1
